Peg3 promoter – Peg3 promoter activity inhibition. HeLa PEG-Prom luciferase reporter, luminescence, overnight. inhibition, % at 20 µM. hit rate 1.7% among 360,000;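 active = inhibition of at least 50% at 20 µM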
HIF-2a block – HIF-2a inhibition; AID 624352; hit rate 0.72% among 360,000; inhibition, % at 18.8 µM; 786-0 RCC cells HIF-2a reporter, luciferase luminescence, overnight;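 active = inhibition of the luminescence signal of 40% or more relative to plate controls, in a single-dose primary screen at 18.75 µM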
TWEAK-Fn14 inh – inhibitors of TWEAK-Fn14 interaction signaling; TWEAK-stimulated Fn14 reporter cells, luciferase luminescence, 8 h; inhibition, % at 10 µM; hit rate 2% among 360,000; in the data active = inhibition above about 50%
CF NFkB block – blocks PAF-induced NF-kB reporter in cystic fibrosis cells; KKLEB NF-kB-GFP reporter, GFP fluorescence overnight; inhibition, % at 5 µM; hit rate 0.86% among 360,000;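 active = at least 50% inhibition at 5 µM, scaled per plate between neutral and stimulator controls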;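 note: PAF is a Pseudomonas aeruginosa culture filtrate used as stimulus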
TROY NFkB inh – blocks TROY-dependent signaling in reporter cells; AID 1347056; inhibition, % at 10 µM; hit rate 0.98% among 360,000; Q293 LMP1-TROYcd NF-kB luciferase reporter, 4 h;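 active = compounds whose plate-normalised and pattern-corrected inhibition of the luciferase reporter signal at the single screening dose is 50% or more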
KKLEB cytotox – counter-screen for CF NF-kB inhibitors: cytotoxicity; KKLEB CF airway cells viability, ATPlite luminescence, overnight; active compounds read low; cells stimulated with P. aeruginosa culture filtrate; activity change (cytotoxicity), % at 5 µM; hit rate 0.36% among 360,000; AID 602141;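 active = corrected activity change at or below -50% at 5 µM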
Mdm2-MdmX confirm – confirmation of inhibitors of human Mdm2/MdmX interaction, set 2. shares compounds with HIF-2a block. SaOS-2 split-luciferase Mdm2/MdmX complementation, luminescence. inhibition, % at 8 µM. hit rate 99% among 740. AID 504601;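 active = mean inhibition of the luminescence signal across two replicates at or above 26 percent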
Target sequence (O15151 whole entry, looked up): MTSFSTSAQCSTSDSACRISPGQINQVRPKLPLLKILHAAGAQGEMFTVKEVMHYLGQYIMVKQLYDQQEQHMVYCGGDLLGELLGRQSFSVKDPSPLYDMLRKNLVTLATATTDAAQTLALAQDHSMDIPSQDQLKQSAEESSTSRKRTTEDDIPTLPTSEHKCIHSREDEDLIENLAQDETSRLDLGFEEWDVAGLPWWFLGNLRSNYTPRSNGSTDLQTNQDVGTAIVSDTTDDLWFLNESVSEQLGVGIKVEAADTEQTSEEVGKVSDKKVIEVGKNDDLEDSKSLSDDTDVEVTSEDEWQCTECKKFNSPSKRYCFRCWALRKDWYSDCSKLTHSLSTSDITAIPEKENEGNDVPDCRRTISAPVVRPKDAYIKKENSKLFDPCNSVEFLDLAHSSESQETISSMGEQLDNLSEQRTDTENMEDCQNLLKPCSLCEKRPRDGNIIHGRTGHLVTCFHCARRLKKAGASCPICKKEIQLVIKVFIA
Target sequence (Q00987 whole entry, looked up): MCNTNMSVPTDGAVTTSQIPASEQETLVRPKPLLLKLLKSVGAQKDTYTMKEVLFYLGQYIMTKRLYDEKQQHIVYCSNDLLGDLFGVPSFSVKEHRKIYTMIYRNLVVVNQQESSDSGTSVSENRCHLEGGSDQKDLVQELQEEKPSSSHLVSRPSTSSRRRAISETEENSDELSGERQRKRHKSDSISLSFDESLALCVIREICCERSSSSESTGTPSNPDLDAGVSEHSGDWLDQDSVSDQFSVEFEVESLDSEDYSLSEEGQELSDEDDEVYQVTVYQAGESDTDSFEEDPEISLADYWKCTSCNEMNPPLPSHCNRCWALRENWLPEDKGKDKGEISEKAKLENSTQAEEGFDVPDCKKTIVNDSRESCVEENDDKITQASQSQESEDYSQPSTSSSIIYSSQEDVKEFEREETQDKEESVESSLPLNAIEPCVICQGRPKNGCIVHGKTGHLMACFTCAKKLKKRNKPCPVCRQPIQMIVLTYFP
HIF-2a conf – confirmation of HIF-2a inhibitors | shares compounds with HIF-2a block | 786-0 RCC cells, HIF-2a luciferase reporter luminescence, overnight | inhibition, % at 18.8 µM | hit rate 56% among 1,800 | AID 651580;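 active = mean inhibition across four replicates of at least 40 percent at the single tested concentration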
HIF-1a counter – inhibits HIF-1a reporter, a counter-screen for HIF-2a inhibitors. shares compounds with HIF-2a block. MiaPaCa-2 HIF-1a luciferase reporter, desferoxamine, overnight. inhibition, % at 18.8 µM. hit rate 72% among 1,800. AID 651589;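 active = mean inhibition of the reporter signal across four replicates at the single tested dose of 50% or more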
Each line names hits and unclear results; the compound was inactive in the other large screens (follow-up assays come after a bar, where shown). In the library only some 4% were active in any assay of this set; here they are far more common.

O=C(Nc1ccccc1-c1nc2ccccc2[nH]1)c1ccc(N2C(=O)CCC2=O)cc1	HIF-2a block 44.8 | HIF-2a conf inactive | HIF-1a counter inactive
O=C(O)CCn1nnc(-c2cccs2)n1	none
COc1ccc(CNCc2cc(Cl)ccc2O)cc1	none
COc1ccc(N2CCN(CCNC(=O)c3ccc4c(c3)[nH]c(=S)n3c5ccccc5nc43)CC2)cc1	Peg3 promoter 84 | Mdm2-MdmX confirm 99
CC(=O)n1cc(N(C(=O)CCl)c2ccccc2)c2ccccc21	HIF-2a block 84, TWEAK-Fn14 inh 66, CF NFkB block 90, KKLEB cytotox -95 | Mdm2-MdmX confirm 103 | HIF-2a conf 95 | HIF-1a counter 106
CCN1CCN(CCNC(=O)c2ccc(/C=C3/Sc4ccccc4N(Cc4cccc(Cl)c4)C3=O)cc2)CC1	Peg3 promoter 97, TROY NFkB inh 83 | Mdm2-MdmX confirm 102
NC(=S)c1cc2ccc(O)cc2oc1=O	none
Cc1cc(C)c(C(=O)/C=C/c2cccc3ccccc23)c(=O)[nH]1	Peg3 promoter 96, HIF-2a block 85, TWEAK-Fn14 inh 95, TROY NFkB inh 54 | Mdm2-MdmX confirm 103 | HIF-2a conf 92 | HIF-1a counter 105
CCCC(=O)NC(c1cccs1)c1cc(Cl)c2cccnc2c1O (centres undefined)	none
Cc1ccc(/C=C2/SC(=S)N(CCCC(=O)Nc3ccc(O)cc3)C2=O)cc1	none | Mdm2-MdmX confirm 101
N#CCc1ccc(NC(=O)/C=C/c2ccc([N+](=O)[O-])o2)cc1	Peg3 promoter 106.1, HIF-2a block 64.9, TWEAK-Fn14 inh 61.1 | HIF-2a conf 48.2 | HIF-1a counter 105.0
O=C(O)COc1ccc2oc3ccccc3c2c1	HIF-2a block 53.0 | HIF-2a conf 68.5 | HIF-1a counter inactive
COc1cc2oc(=O)cc(-c3ccc(-c4ccc(CO)cc4)cc3)c2c(OC)c1OC	TWEAK-Fn14 inh 66, CF NFkB block 75 | Mdm2-MdmX confirm 83
O=C(Nc1cc(S(=O)(=O)N2CCOCC2)ccc1O)c1ccc(NS(=O)(=O)c2ccc(Cl)s2)cc1	none
COc1ccc(NC(=O)CN(C)C(=O)C2(c3ccccc3)CCCC2)cc1	HIF-2a block 51.1 | HIF-2a conf inactive | HIF-1a counter inactive
CCOC(=O)N1CCN(CC(=O)Nc2nc3ccc(OC)cc3s2)CC1	none
CCC(Sc1nc2n[nH]c(C)c2c(=N)n1-c1ccc(C)c(Cl)c1)C(=O)N1CCOCC1 (centres undefined)	HIF-2a block 40.6 | HIF-2a conf inactive | HIF-1a counter 70.2
CC(C)(C)[C@H]1C=C(C(=O)NCc2nc3ccccc3[nH]2)O[C@@H](OCc2ccc(CO)cc2)C1	none
CC(=O)Nc1ccc(C=NNC(=O)CCCC(=O)NN=Cc2ccc(NC(C)=O)cc2)cc1	none
CSc1ncc(Cl)c(C(=O)Nc2cccc(C)c2)n1	none
CC1CC(C)CN(S(=O)(=O)CCNC(=O)c2ccc3c(c2)OCO3)C1 (centres undefined)	none
C=CCOC(=O)CSCC(NC(=O)OC(C)(C)C)C(=O)OCC (centres undefined)	HIF-2a block 57.8 | HIF-2a conf 45.0 | HIF-1a counter inactive
CC(=O)Nc1ccc2c(c1)Cc1ccc(Cl)cc1-2	none
CCOC(=O)N1CCN(c2ncnc3c2cnn3-c2ccc(OC)cc2)CC1	none (no result: TROY NFkB inh)
COc1ccc2c(c1)/C(=C\c1cccc(/C=C3/C(=O)Nc4ccc(OC)cc43)n1)C(=O)N2	Peg3 promoter 106.8, HIF-2a block 89.6, TWEAK-Fn14 inh 100.4, CF NFkB block 83.3 | HIF-2a conf 98.5 | HIF-1a counter 106.5
O=C(Nc1ccc(-c2nc3cccnc3s2)cc1)C1CCCO1 (centres undefined)	HIF-2a block 58.5, TWEAK-Fn14 inh 99.4, TROY NFkB inh 60.5 | HIF-2a conf 69.2 | HIF-1a counter inactive
CCc1ccc(C(=O)NNC(=O)C2CC(=O)N(c3ccc4c(c3)OCCO4)C2)cc1 (centres undefined)	none
CCOc1ncccc1C(=O)NNC(=O)CSc1ccc(Cl)cc1	none
CCc1nc2ccc(C(=O)NCCCN3CCN(c4ccccc4F)CC3)cc2nc1CC	none
Clc1ccc(Nc2ncnc3c2cnn3-c2ccccc2)cc1	none
COc1cc(/C=N\NC(=O)c2ccc(-c3ccccc3)cc2)cc(OC)c1O	none
Cc1ccc(S(=O)(=O)C(NC(=O)c2ccccc2)=C(Cl)Cl)cc1	Peg3 promoter 52, HIF-2a block 41, TWEAK-Fn14 inh 65 | HIF-2a conf inactive | HIF-1a counter 82
O=C(CCl)N(c1ccc(Cl)cc1)c1c[nH]c2ccccc12	Peg3 promoter 103, HIF-2a block 95, TWEAK-Fn14 inh 67, CF NFkB block 84, KKLEB cytotox -89 | Mdm2-MdmX confirm 103 | HIF-2a conf 96 | HIF-1a counter 107
CC(=O)Nc1sc2c(c1-c1nc3ccccc3s1)CCN(C(C)C)C2	Peg3 promoter 99, HIF-2a block 40 | Mdm2-MdmX confirm 101
Cc1ccc(S(=O)(=O)N2CCN(C(=O)Cn3nc(C)c([N+](=O)[O-])c3C)CC2)cc1	none
CCOC(=O)c1nnc(-c2ccccc2)nc1Sc1c(Cl)cccc1Cl	Peg3 promoter 64.0, HIF-2a block 62.5 | HIF-2a conf inactive | HIF-1a counter 65.3
Cc1noc(/C=C/c2cccnc2)c1[N+](=O)[O-]	HIF-2a block 48 | HIF-2a conf inactive | HIF-1a counter 56
COc1ccc2cc(C(=O)NCc3ccccc3CN3CCCC3)ccc2c1	none
CNC(=S)N1CCN(CCNC2=CC(=O)CC(C)(C)C2)CC1	none
O=[N+]([O-])c1ccc(N=Nc2ncc[nH]2)cc1	Peg3 promoter 107.4, TWEAK-Fn14 inh 85.4, CF NFkB block 74.7 | Mdm2-MdmX confirm 103.5
CCOC(=O)C1Nc2ccc(C(F)(F)F)cc2C2c3ccccc3CC12 (centres undefined)	none | Mdm2-MdmX confirm 65.8
O=c1cc(C(Cl)(Cl)Cl)oc2c1ccc1ccccc12	Peg3 promoter 105.9, TWEAK-Fn14 inh 56.5 | Mdm2-MdmX confirm 103.0
COc1ccccc1N1CCN(C(=O)CCn2c(=O)[nH]c3ccccc3c2=O)CC1	none
COc1ccc(S(=O)(=O)N2CCN(C)CC2)cc1NC(=O)c1ccccc1	none
CC(=O)n1cc(CO)c2ccccc21	none
O=C(O)CCCCCCCCCCC1CCC(O)C1O (centres undefined)	HIF-2a block 54.3 | HIF-2a conf 75.4 | HIF-1a counter 51.7

Compound activity deposited in PubChem by Sanford-Burnham Center for Chemical Genomics.
